From PubChem BioAssay AID1863 (Southern Research Specialized Biocontainment Screening …, 2009)
The campaign covered roughly 300,000 compounds. About 480 (0.16%) were called active.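 The calls were made as follows: active = inhibition over 29.93%, a cutoff 3 SD above the screen mean, later confirmed by dose response; inconclusive = inhibition over 29.93% but no dose response follow-up; inactive = inhibition at most 29.93% or unconfirmed.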 These entries were drawn from the full list. Results with a measured potency or affinity are listed apart.

Assay: PhoP-dependent GFP reporter repression – Salmonella Typhimurium, primary screen (AID 1863);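 also: 0% = low Mg2+ inducing control and 100% = high Mg2+ repressing control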
Settings: S. Typhimurium PhoP-regulated promoter GFP reporter, 4 h; at 50 µM; active compounds read high

inhibition, inactive:
CCCNC(=O)Nc1ccc(F)c(Cl)c1 -2.59%, COc1ccc(CNc2nc(NCc3ccc(OC)cc3)n(S(C)(=O)=O)n2)cc1 -5.9%, Cc1c(NC(=O)/C(C#N)=C/c2ccccc2)c(=O)n(-c2ccccc2)n1C 0.82%, CCc1ccc2nc(N)sc2c1 1.27%, Cc1cc(C(=O)N/N=C/c2ccc(C)s2)n[nH]1 11.3%, O=C(N/N=C/c1ccc(Cl)s1)C(O)c1ccccc1 (configuration not stated) -4.15%, O=C(N/N=C/c1ccc([N+](=O)[O-])s1)c1ccccc1 -2.83%, Cc1[nH]cnc1C(=O)N/N=C/c1ccc([N+](=O)[O-])s1 4.75%, O=C(CSc1nnc(-c2ccccn2)o1)Nc1ccccc1 -5.62%, CCc1ccccc1NC(=O)c1cc(-c2cccs2)on1 -12.5%, COC(=O)c1cc(N=C(N)N=C(N)N)cc(C(=O)OC)c1 -9.38%, O=c1c2ccccc2nc2c3ccccc3c(Cl)nn12 4.87%, Cc1ccc(OCCC(=O)OCC(=O)Nc2cc(C)cc(C)c2)cc1 -5.06%, Cc1cc(NC(=O)COC(=O)C2=COCCO2)c([N+](=O)[O-])cc1C -7.57%, Oc1ccc(CNc2ccccc2)c2cccnc12 5.74%, COCc1cc(CN2CCN(C)CC2)c(O)c2ncccc12 6.95%, Oc1ccc(CN2CCC(Cc3ccccc3)CC2)c2cccnc12 10.7%, Oc1ccc(CN2CCN(c3ccccc3)CC2)c2cccnc12 -1.49%, COCc1ccc(O)c2ncccc12 -1.56%, COc1ccccc1N1CCN(Cc2ccc(O)c3ncccc23)CC1 18.9%, Cc1ccccc1NCc1ccc(O)c2ncccc12 -2.12%, Oc1cc2c(cc1CN1CCc3ccccc3C1)OCO2 -4.04%, CC(=O)Nc1ccc(S(=O)(=O)NC(C)C(=O)NC(C)c2ccccc2)cc1 (configuration not stated) -5.32%, Cc1ccccc1OCC(=O)NC(=S)Nc1ccccc1N1CCN(S(C)(=O)=O)CC1 -1.77%, CC1=C(C(=O)OC(C)C)C(c2ccsc2)NC(=O)N1C (configuration not stated) -5.45%, Cc1ccc(S(=O)(=O)NCCC(=O)NCC(=O)Nc2c(C)cccc2C)cc1C -4.98%, Cc1nc2ccccc2n1CCCOc1ccccc1 5.12%, OC(COc1ccc(Cl)cc1)CN1CCC(Cc2ccccc2)CC1 (configuration not stated) -10.4%, CC1(C)CCC(=O)C=C1Nc1ccc(F)c(Cl)c1 -5.11%, CCC(CC)C1=NN2C(=N)/C(=C/c3ccc(OC(=O)c4ccco4)cc3)C(=O)N=C2S1 -9.8%, C=CCN(c1ccccc1)S(=O)(=O)c1cccc(C(=O)N2CC(C)CC(C)C2)c1 (configuration not stated) -1.91%, CCCOc1ccc(C(C)(O)CN2CCOCC2)cc1 (configuration not stated) 6.65%, Oc1ccc(CN2CCCCC2)c2cccnc12 8.92%, CCOC(=O)C1CCN(Cc2ccc(O)c3ncccc23)CC1 6.23%, CN(Cc1ccccc1)S(=O)(=O)c1ccccc1[N+](=O)[O-] 6.63%, COc1ccccc1NC(=S)N1CCN(c2ccccc2F)CC1 -4.74%, CCn1cc(C(=O)NC(C)C)c(=O)c2cc(F)c(N3CCN(C(=O)c4ccco4)CC3)cc21 3.82%, CCn1cc(C(=O)O)c(=O)c2cnc(N3CCN(C(=S)Nc4ccccc4Cl)CC3)nc21 14.7%, COc1ccc(CCNC(=O)C(C(=O)c2ccc(F)cc2)n2ccccc2=O)cc1OC (configuration not stated) 7.45%, Cc1cc(C)n(CCNS(=O)(=O)c2ccc(C)c(C)c2)n1 5.17%, CC(C)(C)NC(=O)NC(=O)CSc1ncn[nH]1 4.4%, O=C(NNC(=O)c1ccccc1O)c1ccco1 4.25%, O=C(NC(=S)NNC(=O)c1cc2ccccc2cc1O)c1ccco1 -4.81%, O=C1CC(c2cc([N+](=O)[O-])ccc2Cl)c2c(ccc3ccccc23)N1 (configuration not stated) -8.09%, COc1cccc(/C=C/C(=O)OCC(=O)Nc2ccccc2Sc2ccccc2)c1 14.5%, COC(=O)C1=CO[C@@H](OC2OC(CO)C(O)C(O)C2O)[C@@H]2[C@@H](C)[C@@H](O)C[C@H]12 (some centres not stated) -2.72%, Cc1ccc(C)c(/C(O)=C2/C(=O)C(=O)N(CCN3CCOCC3)C2c2ccc(C)o2)c1 (configuration not stated) 3.28%, Cc1ccc(S(=O)(=O)Oc2ccc(/C=N/NC(=O)c3nn(C)cc3Cl)cc2)cc1 1.65%, Cc1ccccc1NC(=O)Cn1nc(-c2ccc(Cl)s2)ccc1=O -3.56%, O=C(c1cnc2n(c1=O)CCS2)N1CCN(C(c2ccccc2)c2ccc(Cl)cc2)CC1 (configuration not stated) 3.09%, O=C(O)/C=C/c1ccc([N+](=O)[O-])o1 23.2%, O=C1CN(/N=C/c2ccc([N+](=O)[O-])o2)C(=O)N1 -5.89%, COc1ccc2nc(Nc3ccc4c(c3)OCO4)sc2c1 14%, CC(C)CN(C(=O)COC(=O)CCCc1nc2ccccc2s1)c1c(N)n(Cc2ccccc2)c(=O)[nH]c1=O -9.27%, O=C(NCCCc1ccccc1)c1ccc(-n2cncn2)c([N+](=O)[O-])c1 2.7%, O=c1[nH]cc(-c2ccccc2)c(=O)[nH]1 -0.675%, O=c1[nH]cc(O)c(=O)[nH]1 6.24%, O=[N+]([O-])c1ccccc1/C=N/n1c(C2CCCCC2)n[nH]c1=S 8.51%, Cn1c(-c2ccccc2)c(CCO)c2ccccc21 -0.97%, c1ccc(-n2c3ccccc3c3ccccc32)cc1 -2.33%, O=C(CN(Cc1ccc(Br)cc1)S(=O)(=O)c1ccccc1)NCC1CCCO1 (configuration not stated) -5.51%, Cc1ccc(N2CC(C(=O)Nc3ccccc3C(=O)NC3CCCCC3)CC2=O)cc1 (configuration not stated) 3.33%
